According to ChEMBL document CHEMBL1201862, “PubChem BioAssay data set” (2004):
Screen size: about 400,000 compounds; about 2,100 (0.53%) were called active. Inconclusive results (about 14%) are left out. The sample holds actives, similar compounds and a random draw of the others, so the mix is not that of the screen. The rule behind the calls is not given here.

biological target: Ataxin-2 (Homo sapiens) (UniProt Q99700); test: qHTS for Inhibitors of ATXN expression.; assay type: functional
Sequence (Q99700 whole entry): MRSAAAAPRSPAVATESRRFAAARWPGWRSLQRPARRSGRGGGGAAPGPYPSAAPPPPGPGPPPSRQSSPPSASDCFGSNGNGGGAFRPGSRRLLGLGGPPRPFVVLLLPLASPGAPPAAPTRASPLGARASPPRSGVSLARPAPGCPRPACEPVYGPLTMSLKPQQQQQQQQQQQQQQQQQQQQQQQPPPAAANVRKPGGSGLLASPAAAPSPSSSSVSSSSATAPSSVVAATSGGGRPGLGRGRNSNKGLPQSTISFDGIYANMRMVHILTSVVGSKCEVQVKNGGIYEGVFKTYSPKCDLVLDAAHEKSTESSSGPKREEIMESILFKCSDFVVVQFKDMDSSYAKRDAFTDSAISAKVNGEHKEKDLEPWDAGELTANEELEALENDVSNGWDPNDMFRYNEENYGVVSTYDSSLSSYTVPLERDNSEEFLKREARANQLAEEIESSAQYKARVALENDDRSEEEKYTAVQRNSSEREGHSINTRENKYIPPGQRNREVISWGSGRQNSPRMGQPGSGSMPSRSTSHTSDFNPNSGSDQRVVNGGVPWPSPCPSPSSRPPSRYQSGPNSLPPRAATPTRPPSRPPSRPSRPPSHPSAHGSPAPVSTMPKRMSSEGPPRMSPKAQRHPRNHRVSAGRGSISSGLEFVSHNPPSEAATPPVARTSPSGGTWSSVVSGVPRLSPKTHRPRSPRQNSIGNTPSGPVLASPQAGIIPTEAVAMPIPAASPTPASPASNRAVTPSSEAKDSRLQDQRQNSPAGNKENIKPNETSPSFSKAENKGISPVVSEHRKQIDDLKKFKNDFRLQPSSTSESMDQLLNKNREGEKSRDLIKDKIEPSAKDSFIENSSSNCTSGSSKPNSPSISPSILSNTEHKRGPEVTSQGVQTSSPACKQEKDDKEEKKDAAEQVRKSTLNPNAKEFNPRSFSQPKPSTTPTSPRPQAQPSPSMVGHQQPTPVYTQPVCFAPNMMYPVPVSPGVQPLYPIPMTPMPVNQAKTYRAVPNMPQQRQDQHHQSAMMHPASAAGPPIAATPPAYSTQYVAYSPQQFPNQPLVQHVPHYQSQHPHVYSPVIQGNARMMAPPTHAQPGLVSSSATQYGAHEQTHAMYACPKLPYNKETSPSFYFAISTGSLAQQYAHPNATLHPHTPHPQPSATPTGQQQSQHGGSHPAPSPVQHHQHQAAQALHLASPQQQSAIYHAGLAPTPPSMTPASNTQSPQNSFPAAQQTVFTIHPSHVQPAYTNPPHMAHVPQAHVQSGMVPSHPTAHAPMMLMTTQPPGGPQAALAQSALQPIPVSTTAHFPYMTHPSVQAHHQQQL

SMILES	Potency
[N-]=[N+]=CC(=O)CNC(=O)[C@@H](Cc1ccccc1)N1C(=O)c2ccccc2C1=O	20 µM (active)
CCOc1cc(CNCCc2ccc(S(N)(=O)=O)cc2)ccc1OCC(=O)NC(C)(C)C	39.8 µM (active)
O=C(NCc1ccc2c(c1)OCO2)c1nc(Cn2ccc([N+](=O)[O-])n2)no1	inactive
Cn1cc(/C=N\O)nc2c(=O)n(-c3ccccc3)c(=O)nc1-2	inactive
Cc1c(Cl)cccc1-c1ccc(/C=C(\C#N)c2nc3ccccc3[nH]2)o1	inactive
O=C(Nc1cccc(C(F)(F)F)c1)C1CC(=O)N(Cc2ccco2)C1 (stereo unspecified)	inactive
NC(=O)C[n+]1cccc(C(=O)Nc2ccccc2)c1	inactive
Cc1c(Cl)cccc1NC(=O)CNC(=O)CCS(=O)(=O)c1ccc(F)cc1	inactive
CCCOc1ccc(C(=O)c2ccccc2C(=O)OC2CCOC2=O)cc1OCCC (stereo unspecified)	39.8 µM (active)
Cc1ccccc1CN1CCN(C(=O)c2ccc(S(=O)(=O)NCc3ccco3)cc2)CC1	inactive
O=C(Oc1cccc2ccccc12)C1CC1	inactive
O=C(CCl)Nc1cccc(S(=O)(=O)NC2=NCCCCC2)c1	11.2 µM (active)
CC1=C(C(=O)N(C(C)C)C(C)C)CC(CC(=O)NC(c2ccccc2)c2ccccc2)C(=O)N1CCC1=CCCCC1 (stereo unspecified)	39.8 µM (active)
O=C(Nc1ccc2c(c1)OCCO2)c1cccc2nc3ccccc3nc12	35.5 µM (active)
COc1ccc(OC)c(NC(=O)Nc2nc(C(N)CCc3ccccc3)cs2)c1 (stereo unspecified)	39.8 µM (active)
CC(=O)Oc1cc2oc(=O)cc(C)c2cc1OC(C)=O	inactive
COCCCNc1nc2ccccc2nc1NS(=O)(=O)c1cc(Cl)ccc1Cl	inactive
COc1cccc(NC(=O)CN2C(=O)c3cccc4cccc2c34)c1	inactive
Cc1ccc2nc3c(cc(C(=O)NCCc4ccccc4)c(=N)n3CC3CCCO3)c(=O)n2c1 (stereo unspecified)	inactive
Cc1cc2c(cc1C)C(=O)C(=O)N2	inactive
COc1cccc(C2=CC(c3ccc(OC)c(OC)c3OC)n3ncnc3N2)c1 (stereo unspecified)	inactive

SMILES	Potency
Cc1cccc(/N=C/c2cc(Br)cc(Cl)c2O)c1	inactive
COC(=O)c1cc(S(=O)(=O)N2CCN(Cc3ccccc3)CC2)cn1C	inactive
CCOC(=O)c1c(NC(=O)c2ccc(S(=O)(=O)N(CC(C)C)CC(C)C)cc2)sc2c1CCN(CC)C2	inactive
Cc1nc2c(sc(=S)n2Cc2ccco2)c(=O)n1CC(=O)Nc1ccc(F)cc1	39.8 µM (active)
Clc1ccc(-c2nc(N3CCCCC3)nc3ccccc23)cc1	inactive
CN(CCC#N)C(=O)COC(=O)c1c2c(nc3ccccc13)/C(=C/c1ccco1)CC2	inactive
Cc1ccc(NC(=O)COC(=O)[C@H](C)N2C(=O)C3CC=CCC3C2=O)cc1S(=O)(=O)N(C)C (stereo partly specified)	inactive
O=C(CCl)N1c2ccccc2Sc2c1ccc1ccccc21	26.7 µM (active)
O=C(Nc1cccc(-c2csc(Nc3ccc(Cl)cc3)n2)c1)c1cc([N+](=O)[O-])cc(C(F)(F)F)c1	35.5 µM (active)
CCC(C)NC(=O)c1cc2c(=O)n3cccc(C)c3nc2s1 (stereo unspecified)	inactive
Clc1cccc(N2CCN(Cc3nnc(-c4ccccc4)o3)CC2)c1	inactive
COc1ccc(CCNc2ncnc3c2cnn3-c2cc(Cl)ccc2C)cc1	22.4 µM (active)
CCc1nnc(NS(=O)(=O)c2ccc(N/C=C/C(=O)c3ccc(C)cc3)cc2)s1	inactive
CCCCNC(=O)C1(NC(=O)Nc2ccccc2)CCCCC1	inactive
CC/N=c1\scc(-c2ccc(F)cc2)n1/N=C/c1ccccn1	inactive
COc1cccc(-c2sc3ccccc3c2-c2ccc(OCCN3CCCCC3)cc2)c1	28.2 µM (active)
Cc1ccc(C(=O)Nc2nc3n(n2)C(c2ccc(F)cc2)C=C(c2ccccc2)N3)cc1 (stereo unspecified)	inactive
Nc1c(C(=O)N/N=C/c2ccc(F)cc2)oc2nc(-c3ccccc3)cc(-c3ccco3)c12	inactive
Brc1ccc2ncc(Br)cc2c1	inactive
Cn1c(-c2ccc(F)cc2)cnc1NCc1ccc(F)cc1F	inactive
Cc1nc(-c2ccc([N+](=O)[O-])cc2)c(-c2ccccc2)o1	inactive

SMILES	Potency
CC(C)(C)c1ccc(C(=O)CC(Sc2ccc(Cl)cc2)C(=O)O)cc1 (stereo unspecified)	39.8 µM (active)
O=C(N/N=C\c1cc(Br)ccc1O)c1ccc(S(=O)(=O)N2CCCCC2)cc1	inactive
COCc1cc(O)nc(SCCS(=O)(=O)c2ccc(Cl)cc2Cl)n1	11.2 µM (active)
COc1ccc(Cc2nnc(NC(=O)C3CC(=O)N(c4ccc(OC)cc4)C3)s2)cc1 (stereo unspecified)	inactive
O=C(CCl)Nc1cccc(S(=O)(=O)NC2=NCCC2)c1	12.6 µM (active)
COc1ccccc1Cc1c(C2CCCCC2)nc2ccc(C)cn12	20 µM (active)
O=S(=O)(Nc1ccc(C(O)(C(F)(F)F)C(F)(F)F)cc1)c1cccc2ccccc12	44.7 µM (active)
O=C1Nc2ccccc2/C1=C/c1c[nH]c(-c2ccccc2)n1	inactive
N#Cc1cc2c(=O)n3ccccc3nc2n(Cc2ccco2)/c1=N/C(=O)c1ccco1	inactive
Nc1nc2ccccc2cc1S(=O)(=O)c1ccccc1	inactive
C[C@@H]1CN([C@H](C)CO)S(=O)(=O)c2ccc(C#Cc3ccccc3F)cc2O[C@@H]1CN(C)C(=O)Cc1ccccc1	25.1 µM (active)
Clc1ccccc1N1CCN(Cc2ccco2)CC1	inactive
O=[N+]([O-])c1ccc(N/N=C/c2ccc(OCc3cccc4ccccc34)cc2)nc1	inactive
O=C(O)CN1C(=O)C2C3CCC(C3)C2C1=O (stereo unspecified)	inactive
Fc1ccc(-n2c(-c3cccs3)nc3nc4ccccc4nc32)cc1	inactive
Cc1ccc(NCC(=O)N/N=C/c2cccc(Br)c2)cc1	inactive
CC1CN(CCOCCSc2ccc(Cl)cc2)CC(C)O1 (stereo unspecified)	inactive
Cc1ccc(Cn2c(=N)c(C(=O)NCC3CCCO3)cc3c(=O)n4cccc(C)c4nc32)cc1 (stereo unspecified)	inactive
CN1CCc2c(sc3c2C(=O)NC(/C=C\c2ccccc2)N3)C1 (stereo unspecified)	inactive
